Assay outcomes: PubChem, National Center for Advancing Translational Sciences (NCATS)
TDP1 cell CPT – growth inhibition of DT40 Tdp1-/-;hTDP1 cells with camptothecin (screen for TDP1 inhibitors) | chicken DT40 Tdp1-/-;hTDP1 cells + 20 nM CPT, ATP luminescence, 48 h | Potency, µM (highest dose often 46.2 µM), for the others: at the top dose activity change, negative = growth inhibition, actives largely listed as inhibitors | 12% of 420,000 active; further: potency means the concentration at half of the fitted maximal effect; on the % scale 0 is the no-effect control and ±100 the full control effect; nearly all actives have a fitted effect of over 55% in size
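Chicken DT40 Tdp1-/- cells complemented with human TDP1, 400 cells/well, exposed to compounds plus 20 nM camptothecin for at least 48 h at 37 C; viability read as ATP content by CellTiter-Glo luminescence.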
DT40 TDP1 no CPT – qHTS for Inhibitors of human tyrosyl-DNA phosphodiesterase 1 (TDP1): qHTS in cells in absence of CPT | Potency, µM (doses to about 46.2 µM), without a hit: at the highest dose activity change, negative = growth inhibition, usual class: inhibitors | 15% of 420,000 active | DT40 Tdp1-/- hTDP1 cells, no CPT, ATP luminescence, 48 h | AID 686978, 2013; further: potency means the concentration at half of the fitted maximal effect; on the % scale 0 is the no-effect control and ±100 the full control effect; nearly all actives have a fitted effect of over 55% in size
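Readout: luminescence from CellTiter-Glo after 30 min in the dark at RT. Cells: DT40 Tdp1-/- with stable hTDP1, 400/well. Exposure: compounds alone, ≥48 hr, 37 °C.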
HepG2 viability – HepG2 cytotoxicity, counter-screen for TGF-b inhibitors. HepG2 CAGA-GFP viability, ATP luminescence, 18 h. Potency, µM (doses to about 46.1 µM), for the others: at the highest dose activity change, negative = cytotoxicity, actives largely listed as cytotoxic. 0.76% of 410,000 active. AID 588856; further: potency means the concentration at half of the fitted maximal effect
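CellTiter-Glo luminescence gave cytotoxicity after 18 hours at 37 degrees C. The cells were HepG2 CAGA-GFP in 1% FBS DMEM, stimulated with 500 pg/mL TGF-beta after compound addition. %Activity was normalised to no-cell wells (complete cell-killing) and DMSO (no toxicity), and curves were fitted and classified.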
ASM inhibitor – human S-ASM enzyme inhibition | P17405 | placental ASM, HMU-PC fluorogenic substrate, 60 min | Potency, µM (series often up to 57.5 µM), for the others: at the top dose activity change, negative = inhibition, usual class: inhibitors | 0.006% of 340,000 active | AID 504937; further: potency means the concentration at half of the fitted maximal effect
Target sequence (P17405 47-631 limits assumed): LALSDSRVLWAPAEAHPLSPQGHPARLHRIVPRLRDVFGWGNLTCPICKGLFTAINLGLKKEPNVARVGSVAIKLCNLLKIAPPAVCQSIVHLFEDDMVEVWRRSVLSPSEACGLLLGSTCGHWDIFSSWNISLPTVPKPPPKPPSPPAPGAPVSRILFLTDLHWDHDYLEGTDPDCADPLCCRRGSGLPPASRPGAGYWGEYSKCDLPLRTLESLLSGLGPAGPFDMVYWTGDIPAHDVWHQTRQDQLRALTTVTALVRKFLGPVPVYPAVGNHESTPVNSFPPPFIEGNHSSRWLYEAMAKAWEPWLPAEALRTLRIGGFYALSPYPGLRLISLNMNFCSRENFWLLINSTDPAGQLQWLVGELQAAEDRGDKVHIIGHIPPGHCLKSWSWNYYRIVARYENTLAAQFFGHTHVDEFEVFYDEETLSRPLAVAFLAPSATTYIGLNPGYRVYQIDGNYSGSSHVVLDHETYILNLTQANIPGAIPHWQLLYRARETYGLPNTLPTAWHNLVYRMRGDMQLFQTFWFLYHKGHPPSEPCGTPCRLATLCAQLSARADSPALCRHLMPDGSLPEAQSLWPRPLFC
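Human placenta-derived ASM enzyme was preincubated with compound for 10 minutes at room temperature, then given fluorogenic substrate HMU-PC0 (9 uM final) for 60 minutes at 37 °C; a pH 10 stop preceded fluorescence reading at Ex 386/Em 447 nm.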
TGFb SMAD3 inh – TGF-b pathway inhibition | HepG2 CAGA-GFP TGF-b/SMAD3 reporter, GFP fluorescence, 18 h; TGF-beta stimulated, 500 pg/mL final | Potency, µM (doses to about 46.1 µM), without a hit: at the highest dose activity, negative = inhibition, hits mostly inhibitors | 1.2% of 410,000 active | AID 588855; further: potency means the concentration at half of the fitted maximal effect; on the % scale 0 is the no-effect control and ±100 the full control effect; nearly all actives have a fitted effect of over 65% in size
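First, reporter cells (HEPG2 CAGA-GFP) rested 2 h at 37 degrees C. Next, compounds were pinned in and TGF-beta added to 500 pg/mL final. After 18 h, GFP was imaged per cell and summed per well.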
IL-1B inflam inh – blocks inflammasome-driven IL-1 beta release; AID 743279; THP-1 LPS/ATP IL-1B secretion, AlphaLISA, 16 h; hits give low values; 4.7% of 360,000 active; activity change, % at 57.5 µM; in the data active means activity change below about -50%; inconclusive means mostly about -30% to -49%; further: on the % scale 0 is the no-effect control and ±100 the full control effect
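THP-1 cells pretreated 1 hr with compounds (up to 57.5 uM final), then stimulated with LPS (250 ng/mL final) plus ATP (1.25 mM final); secreted IL-1B measured by AlphaLISA after 16 hr, decreased signal indicating inhibition.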
Active calls of the source: *; ? = inconclusive; . = no result shown; ! = not active in a repeat; [ ] = remark or other dose. A selection: hits, their analogues and other compounds. The true share with any hit is near 19%. Unless noted, the call rests on the fitted dose curve; in most records, active means well fitted curve in the direction sought with a large enough effect; inconclusive means small, poorly fitted or top-dose-only effect, or another doubt; inactive means no such curve, though single readings can be large; an effect the other way counts as inactive or inconclusive.

SMILES | TDP1 cell CPT | DT40 TDP1 no CPT | HepG2 viability | ASM inhibitor | TGFb SMAD3 inh | IL-1B inflam inh
COC(=O)C1=C(c2ccccc2OCc2ccccc2)C[C@@H]2CC[C@H]1N2C(=O)NCCOc1ccc(OC)cc1 | ? | ? | 0% | -11% | -26% | 0
O=C(O[C@H]1CN2CCC1CC2)N1CCc2ccccc2[C@@H]1c1ccccc1 | ? | 21µM* | . | . | . | .
CCC(=O)N1CC(=O)Nc2ccc(F)cc2C1c1ccc(F)cc1 (stereo unspecified) | -2% | -1% | -22% | -3% | -2% | 13
C=CC[C@H](CC(=O)N(CCO)Cc1ccccc1)C(=O)NC[C@H](OC(=O)[C@@H](CC=C)CC(=O)OC(C)(C)C)c1ccccc1 | 21µM* | 23µM* | -20% | 1% | ? | -71*
O=C(CCCOc1ccc(Cl)cc1Cl)Nc1cc(S(=O)(=O)N2CCOCC2)ccc1N1CCOCC1 | ? | ? | 3% | -15% | ? | ?
O=c1cccc2n1CC1CC2CN(S(=O)(=O)c2ccc(F)cc2)C1 (stereo unspecified) | 3% | 6% | 7% | -4% | 2% | 1
CCCCn1nnnc1C(CCSC)N1CCC(n2c(=O)[nH]c3ccccc32)CC1 (stereo unspecified) | 12µM* | 9.2µM* | -26% | . | -34% | -4
O=C(c1ccc(C(F)(F)F)cc1)C1CCCN(Cc2ccncc2)C1 (stereo unspecified) | 10µM* | 10µM* | -6% | 2% | -28% | -22
COC(=O)C1=C(c2ccc(OCc3ccccc3)cc2)C[C@@H]2CC[C@H]1N2C(=O)NC1CCN(Cc2ccccc2)CC1 | 8.2µM* | 7.3µM* | -76% | -13% | ? | -21
COc1cccc(C(=O)NCc2nc(-c3cccc(NC(=O)c4ccoc4C)c3)oc2C)c1OC | ? | 6.5µM* | . | . | . | .
CCOc1ccc(N=Cc2c(O)n(-c3cc(C)cc(C)c3)c(=O)[nH]c2=O)cc1 | -21% | -8% | -11% | 3% | 1% | 1
Nc1ccc(Cl)c(Cl)c1 | 6% | -13% | -3% | -1% | -3% | 13
CCN(CC)CCCNC(=O)c1c(O)c2ccccc2n(Cc2ccccc2)c1=O | 18µM* | 23µM* | -69% | -2% | ? | -29
O=C(NCP(=O)(Oc1ccccc1)Oc1ccccc1)OCc1ccccc1 | -1% | -19% | -20% | . | -26% | -5
COC(=O)C1=C(c2ccc(F)cc2OCc2ccccc2)C[C@@H]2CC[C@H]1N2C(=O)NC(C)C | ? | 21µM* | 0% | 0% | 12% | -14
O=C(O)[C@H]1C[C@@H]1[C@H](NP(=O)(c1ccccc1)c1ccccc1)c1ccccc1 | 20% | 3% | -18% | 0% | 3% | 0
CSCCC(c1nnnn1-c1ccc2c(c1)OCCO2)N1CCC2(CC1)C(=O)NCN2c1ccccc1 (stereo unspecified) | ? | ? | -33% | . | ? | 0
Cc1ccc2oc(=O)n(CC(=O)c3ccc(F)cc3)c2c1 | 5% | -17% | 1% | -1% | -14% | 0
Cc1ccc(Cl)cc1NC(=O)Cn1c(=O)oc2cc(S(=O)(=O)N3CCCCCC3)ccc21 | 15µM* | 16µM* | -56% | . | ? | .
CC1(C)C(C(=O)N2CCN(C(=O)c3ccccc3)CC2)C1(C)C | -19% | -10% | 16% | 3% | -1% | 6
COc1cccc(N2CCN(C(=O)C3CCCN(S(=O)(=O)c4ccc5c(c4)oc(=O)n5C)C3)CC2)c1 (stereo unspecified) | 18µM* | 15µM* | 2% | -1% | -12% | 8
Cc1c(C(=O)NCc2cccc(C(F)(F)F)c2)sc(=O)n1Cc1ccc(C(=O)N(C)C)cc1 | ? | 15µM* | 4% | . | -12% | -16
Cc1ccc(CN2CCCC(C(=O)c3sccc3C)C2)o1 (stereo unspecified) | 3% | 21µM* | -16% | -2% | -12% | -10
CN(CCCC(=O)c1cccnc1)N=O | 0% | 4% | . | . | . | .
Cc1ccc(NS(=O)(=O)c2ccc(Cl)c(N=Nc3c(O)[nH]c(=O)[nH]c3=O)c2)cc1Cl | -8% | -4% | -37% | ? | 1% | 3
SMILES | TDP1 cell CPT | DT40 TDP1 no CPT | HepG2 viability | ASM inhibitor | TGFb SMAD3 inh | IL-1B inflam inh
Cc1ccc(N=Cc2c(O)n(C)c(=O)n(C)c2=O)cc1 | -10% | 8% | 10% | 5% | 1% | -13
O=C1C=C2C=C[C@@H]3C[C@@]2(O1)[C@H]1CCCCN31 | 12µM* | 7.5µM* | . | . | . | .
O=C1NCN(c2ccccc2)C12CCN(C(c1cccs1)c1nnnn1Cc1ccccc1)CC2 (stereo unspecified) | ? | ? | 4% | . | ? | -21
CCOc1ccc2nc(N3CCC(C(=O)N4CCC5(CC4)OCCO5)CC3)sc2c1 | ? | ? | -9% | 3% | 22% | -4
Cc1cc(N(C)C)ccc1N=Nc1ccc(N)cc1 | ? | 13µM* | 5% | -10% | 0% | -26
O=C1NC(=S)NC(=O)C1=Cc1ccc2c(c1)CCN2CCCCl | ? | 15µM* | -7% | -2% | -7% | 12
COC(=O)C1=C(c2cc3ccccc3s2)C[C@@H]2CC[C@H]1N2C(=O)NCc1ccco1 | ? | ? | -9% | -2% | -7% | -16
COC(=O)C1=C(c2ccc(OCc3ccccc3)cc2)C[C@@H]2CC[C@H]1N2C(=O)NCc1ccc2[nH]ccc2c1 | ? | ? | -6% | . | 0% | -4
COc1ccc(CCNC(=O)CCCCn2c(=O)c3ccccc3n(Cc3ccccc3Cl)c2=O)cc1OC | ? | ? | -1% | . | 1% | .
O=c1[nH]c(=O)n(Cc2ccccc2Cl)c(O)c1/C=C1/C=CC=N1 | 5.8µM* | 5.8µM* | -14% | -18% | -30% | 22
c1ccc2c(c1)Nc1ccccc1S2 | 5.3µM*! | 34µM*! | -3% | -1% | 3% | 4
